Data from PubChem BioAssay.
For part of these data: Potency and affinity values are given separately. The source made the active and inactive calls. Unless noted, the rule behind the calls is not given here.

Legend:
[1] = antimalarial activity against Dd2 strain (AID 2302;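 active = growth inhibition above 50% at the single 2 µM test dose, taken to imply half-maximal potency below 2 µM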;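 note: 0% = DMSO untreated growth and 100% = chloroquine plus artemisinin killed control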); conditions: P. falciparum Dd2 in RBCs, LDH growth readout, 72 h; at 2 µM; active compounds read high
[2] = HepG2 cytotoxicity, primary screen, cytotoxicity control for P. falciparum antimalarial project, cell-based, ATP luminescence (AID 2303;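 active = inhibition above 50%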;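 note: 0% = DMSO wells and 100% = digitonin-killed cells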); conditions: HepG2 viability, 24-48 h, at 10 µM, active compounds read high
[3] = molecular target: L-lactate dehydrogenase (Plasmodium falciparum (isolate CDC / Honduras)) (UniProt Q27743); test: PfLDH activity inhibition – cell lysate, 3D7 strain, counter-screen for P. falciparum growth inhibition project (AID 2304);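 note: 0% = vehicle and 100% = reference inhibitor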; conditions: P. falciparum 3D7 crude extract, LDH APAD/NBT absorbance; at 2 µM; active compounds read high
[4] = inhibition of 3D7 malaria parasite growth – strain 3D7 (AID 2306);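 note: 0% = DMSO wells and 100% = chloroquine plus artemisinin control wells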; conditions: P. falciparum 3D7 erythrocytic growth, LDH absorbance, 72 h; at 2 µM; active compounds read high
[5] = molecular target: Calcium-dependent protein kinase 1 (Plasmodium falciparum (isolate 3D7)) (UniProt P62344); test: PfCDPK1 kinase inhibitors, biochemical, TCAMS library (AID 1159585; cut-off not given, nearly all actives have IC50 up to about 0.98 µM;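 note: inhibitors leave more ATP so luminescence rises with inhibition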); conditions: recombinant PfCDPK1, Kinase-Glo ATP depletion luminescence
[6] = molecular target: Plasmodium falciparum protein kinase 6 (PK6, PF3D7_1337100) (UniProt Q8IDW1); test: PfPK6 kinase inhibitors, biochemical, TCAMS library (AID 1159586); conditions: recombinant PfPK6, Kinase-Glo ATP depletion luminescence
[7] = molecular target: Protein kinase 7 (PK7), Plasmodium falciparum 3D7 (PF3D7_0213400) (UniProt Q7YTF7); test: inhibition of Plasmodium PK7 catalytic activity – biochemical, TCAMS antimalarial set, Kinase-Glo luminescence (AID 1159587); conditions: recombinant PfPK7, Kinase-Glo ATP depletion luminescence
[8] = molecular target: Calcium-dependent protein kinase 4 (Plasmodium falciparum (isolate 3D7)) (UniProt Q8IBS5); test: PfCDPK4 kinase inhibitors, biochemical, TCAMS library (AID 1159588; cut-off not given, nearly all actives have IC50 up to about 0.91 µM); conditions: recombinant PfCDPK4, Kinase-Glo ATP depletion luminescence
Calcium-dependent protein kinase 4 (Plasmodium falciparum (isolate 3D7)), sequence (Q8IBS5 whole entry, looked up): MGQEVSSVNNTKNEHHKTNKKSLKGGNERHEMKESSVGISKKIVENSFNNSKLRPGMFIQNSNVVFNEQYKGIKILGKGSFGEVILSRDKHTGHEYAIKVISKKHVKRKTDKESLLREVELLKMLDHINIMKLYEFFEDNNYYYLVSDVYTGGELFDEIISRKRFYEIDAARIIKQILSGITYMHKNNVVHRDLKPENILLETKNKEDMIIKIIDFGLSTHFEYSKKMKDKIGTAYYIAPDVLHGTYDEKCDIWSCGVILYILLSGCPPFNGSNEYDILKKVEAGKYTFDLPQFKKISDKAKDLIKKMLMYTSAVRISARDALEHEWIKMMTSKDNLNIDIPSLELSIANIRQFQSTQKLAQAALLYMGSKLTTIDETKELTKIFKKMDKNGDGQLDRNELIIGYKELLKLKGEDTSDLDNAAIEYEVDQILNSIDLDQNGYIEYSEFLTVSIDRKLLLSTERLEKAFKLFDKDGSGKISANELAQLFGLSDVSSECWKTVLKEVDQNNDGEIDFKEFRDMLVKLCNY

L-lactate dehydrogenase (Plasmodium falciparum (isolate CDC / Honduras)), sequence (Q27743 whole entry, looked up): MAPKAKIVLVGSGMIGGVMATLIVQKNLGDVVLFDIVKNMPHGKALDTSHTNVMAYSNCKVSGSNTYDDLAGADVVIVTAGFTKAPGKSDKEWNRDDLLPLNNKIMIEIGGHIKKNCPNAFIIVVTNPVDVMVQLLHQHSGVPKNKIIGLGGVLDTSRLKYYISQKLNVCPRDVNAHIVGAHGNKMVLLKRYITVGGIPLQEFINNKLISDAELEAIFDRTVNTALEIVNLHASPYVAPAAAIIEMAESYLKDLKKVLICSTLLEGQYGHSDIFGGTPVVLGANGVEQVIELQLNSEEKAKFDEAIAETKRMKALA
Protein kinase 7 (PK7), Plasmodium falciparum 3D7 (PF3D7_0213400), sequence (Q7YTF7 1-343): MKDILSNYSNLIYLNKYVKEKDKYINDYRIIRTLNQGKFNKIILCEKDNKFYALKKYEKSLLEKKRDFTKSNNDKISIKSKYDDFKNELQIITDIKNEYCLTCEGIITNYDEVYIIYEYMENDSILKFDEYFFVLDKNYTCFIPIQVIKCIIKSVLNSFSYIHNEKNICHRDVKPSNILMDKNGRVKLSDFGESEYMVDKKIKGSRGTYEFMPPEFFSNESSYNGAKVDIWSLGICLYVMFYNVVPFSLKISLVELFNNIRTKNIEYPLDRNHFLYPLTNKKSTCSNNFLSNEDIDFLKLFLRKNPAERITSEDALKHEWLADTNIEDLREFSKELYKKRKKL
Calcium-dependent protein kinase 1 (Plasmodium falciparum (isolate 3D7)), sequence (P62344 whole entry, looked up): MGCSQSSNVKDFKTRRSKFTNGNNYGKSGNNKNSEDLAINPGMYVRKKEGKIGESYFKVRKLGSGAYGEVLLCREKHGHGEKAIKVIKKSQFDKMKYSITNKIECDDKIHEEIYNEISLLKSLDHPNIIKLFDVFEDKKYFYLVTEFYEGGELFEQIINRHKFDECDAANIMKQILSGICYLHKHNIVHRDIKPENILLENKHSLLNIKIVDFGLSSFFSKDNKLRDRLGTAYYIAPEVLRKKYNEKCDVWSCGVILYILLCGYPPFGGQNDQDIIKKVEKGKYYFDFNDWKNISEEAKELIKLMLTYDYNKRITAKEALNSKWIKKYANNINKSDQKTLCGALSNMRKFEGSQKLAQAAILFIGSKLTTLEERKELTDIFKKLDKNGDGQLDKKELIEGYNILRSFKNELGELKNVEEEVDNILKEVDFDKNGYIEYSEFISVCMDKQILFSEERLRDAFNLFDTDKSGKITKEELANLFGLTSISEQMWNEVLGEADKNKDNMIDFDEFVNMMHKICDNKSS
Plasmodium falciparum protein kinase 6 (PK6, PF3D7_1337100), sequence (Q8IDW1 1-305): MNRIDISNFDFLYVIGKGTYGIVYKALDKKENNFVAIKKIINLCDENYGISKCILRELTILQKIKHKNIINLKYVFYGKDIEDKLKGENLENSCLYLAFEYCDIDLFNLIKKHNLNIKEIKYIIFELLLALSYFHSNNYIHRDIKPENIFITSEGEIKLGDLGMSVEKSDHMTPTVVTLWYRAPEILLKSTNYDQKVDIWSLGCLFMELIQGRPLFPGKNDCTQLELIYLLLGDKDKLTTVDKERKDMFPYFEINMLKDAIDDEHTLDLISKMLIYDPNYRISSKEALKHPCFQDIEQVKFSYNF

Cc1ccc(NC(=O)c2ccc(CN3CCCN(CCC(C)C)CC3)cc2)cc1F
inactive: growth inhibition [1] 31% | inhibition [2] 40% | inhibition [3] 1% | outcome [5] | outcome [6] | outcome [7] | outcome [8]
active: growth inhibition [4] 91%

NCC1CCCN1Cc1ccc(-c2ccc(-c3nc4ccc(F)cc4[nH]3)cc2)cc1 (configuration not stated)
inactive: inhibition [2] 31% | inhibition [3] -3% | outcome [5] | outcome [6] | outcome [7] | outcome [8]
active: growth inhibition [1] 100% | growth inhibition [4] 102%

c1ccc2[nH]c(-c3ccc(-c4ccc(CN5CCN(CCN6CCOCC6)CC5)cc4)cc3)nc2c1
inactive: inhibition [2] 43% | inhibition [3] -1% | outcome [5] | outcome [6] | outcome [7] | outcome [8]
active: growth inhibition [1] 99% | growth inhibition [4] 98%

COc1ccc2nccc(NC(=O)CNCc3ccc(-c4ccccc4)cc3)c2c1
inactive: growth inhibition [1] 35% | inhibition [2] 11% | inhibition [3] -4% | outcome [5] | outcome [6] | outcome [7] | outcome [8]
active: growth inhibition [4] 101%

COc1cc2nc(N3CCC(CNC(=O)c4ccc(-c5ccc(C(=O)N(C)C)cc5)cc4)CC3)nc(N)c2cc1OC
inactive: inhibition [2] 20% | inhibition [3] 0% | outcome [5] | outcome [6] | outcome [7] | outcome [8]
active: growth inhibition [1] 89% | growth inhibition [4] 101%

O=C(NCCCc1ccccc1)c1csc(C2CCCN(C(=O)c3ccc(O)c(-c4ccccc4)c3)C2)n1 (configuration not stated)
active: growth inhibition [1] 97% | growth inhibition [4] 97%
inactive: inhibition [2] 5% | inhibition [3] 5% | outcome [5] | outcome [6] | outcome [7] | outcome [8]

Fc1ccc2nc(-c3cccc(-c4cccc(CNCC5CCCO5)c4)c3)[nH]c2c1 (configuration not stated)
active: growth inhibition [1] 94% | growth inhibition [4] 99%
inactive: inhibition [2] 40% | inhibition [3] 3% | outcome [5] | outcome [6] | outcome [7] | outcome [8]

Fc1ccc(-c2oc(C3CCN(CCc4ccc(-c5nc(=S)o[nH]5)cc4)CC3)nc2COCC(F)(F)F)cc1
active: growth inhibition [1] 95% | growth inhibition [4] 97%
inactive: inhibition [2] 5% | inhibition [3] 3% | outcome [5] | outcome [6] | outcome [7] | outcome [8]

COc1ccc(Br)cc1C1Nc2ccc3ccccc3c2C2=C1C(=O)CC(c1ccccc1)C2 (configuration not stated)
active: growth inhibition [1] 96% | growth inhibition [4] 101%
inactive: inhibition [2] 25% | inhibition [3] 4% | outcome [5] | outcome [6] | outcome [7] | outcome [8]

O=C(NC1CCCCN(Cc2ccccc2O)C1)c1ccc(-c2ccccc2)cc1 (configuration not stated)
active: growth inhibition [1] 61% | growth inhibition [4] 97%
inactive: inhibition [2] 21% | inhibition [3] -3% | outcome [5] | outcome [6] | outcome [7] | outcome [8]

NC(=O)c1cc2nc(Nc3ccc(F)cc3)nc(NC3CCC3)c2[nH]1
active: growth inhibition [1] 102% | growth inhibition [4] 102%
inactive: inhibition [2] 0% | inhibition [3] 3% | outcome [5] | outcome [6] | outcome [7] | outcome [8]

O=C(/C=C/c1ccc2ccccc2c1)NCCCCCN1CCC(c2c[nH]c3ccccc23)CC1
active: growth inhibition [4] 90%
inactive: growth inhibition [1] 4% | inhibition [2] 18% | inhibition [3] 6% | outcome [5] | outcome [6] | outcome [7] | outcome [8]

CCCCCC(C)C(C)c1cc(O)c2c(c1)OC(C)(C)CC2(O)c1ccnn1C (configuration not stated)
active: growth inhibition [1] 95% | growth inhibition [4] 98%
inactive: inhibition [2] 20% | inhibition [3] 4% | outcome [5] | outcome [6] | outcome [7] | outcome [8]

COc1cccc(C(=O)NCCc2cccc(Cl)c2)c1Oc1ccccc1
active: growth inhibition [1] 90% | growth inhibition [4] 97%
inactive: inhibition [2] 28% | inhibition [3] -1% | outcome [5] | outcome [6] | outcome [7] | outcome [8]

Cc1cc([N+](=O)[O-])ccc1N1CCN(CCCCNC(=O)c2ccc(NC(=O)c3ccc(Cl)cc3)cc2)CC1
inactive: growth inhibition [1] -1% | inhibition [2] 33% | inhibition [3] 2% | outcome [5] | outcome [6] | outcome [7] | outcome [8]
active: growth inhibition [4] 92%

COc1ccc2nc3cc(Cl)ccc3c(NCCN(C)C)c2c1
active: growth inhibition [1] 100% | growth inhibition [4] 102%
inactive: inhibition [2] 4% | inhibition [3] -2% | outcome [5] | outcome [6] | outcome [7] | outcome [8]

COc1cc2c(cc1N1CCN(C)CC1)N(C(=O)Nc1ccc(-c3ccncc3)c(Cl)c1Cl)CC2
active: growth inhibition [4] 102%
inactive: growth inhibition [1] 4% | inhibition [2] 10% | inhibition [3] -6% | outcome [5] | outcome [6] | outcome [7] | outcome [8]

CCCN(CCC)C(=O)c1cc(C(=O)N[C@@H](Cc2ccccc2)[C@H](O)CNCc2cccc(OC)c2)cc(N2CCCCS2(=O)=O)c1
active: growth inhibition [1] 99% | growth inhibition [4] 97%
inactive: inhibition [2] -1% | inhibition [3] 4% | outcome [5] | outcome [6] | outcome [7] | outcome [8]

C=C[C@H]1CN(CCCCCCC)CC[C@H]1CC(O)Cc1ccnc2cc(O)c(OC)cc12 (some centres not stated)
inactive: inhibition [2] 7% | inhibition [3] 1% | outcome [5] | outcome [6] | outcome [7] | outcome [8]
active: growth inhibition [1] 59% | growth inhibition [4] 95%

Cc1cc(NN=Cc2cccc(Cl)c2)c2cc(F)ccc2n1
inactive: inhibition [2] 1% | inhibition [3] -5% | outcome [5] | outcome [6] | outcome [7] | outcome [8]
active: growth inhibition [1] 100% | growth inhibition [4] 101%

COc1cc2nc(N3CCC(CNC(=O)c4ccc(-c5ccc(C(=O)N(C)C)cc5)c(OCCO)c4)CC3)nc(N)c2cc1OC
active: growth inhibition [4] 96%
inactive: growth inhibition [1] 18% | inhibition [2] 10% | inhibition [3] -3% | outcome [5] | outcome [6] | outcome [7] | outcome [8]

Cc1cc(NN=Cc2ccccn2)c2cc(C(F)(F)F)ccc2n1
active: growth inhibition [1] 100% | growth inhibition [4] 102%
inactive: inhibition [2] -10% | inhibition [3] -4% | outcome [5] | outcome [6] | outcome [7] | outcome [8]

COc1ccc(Oc2ccccc2CNCC2CCN(CC3CCCCC3)CC2)cc1
inactive: growth inhibition [1] 28% | inhibition [2] 34% | inhibition [3] -8% | outcome [5] | outcome [6] | outcome [7] | outcome [8]
active: growth inhibition [4] 85%

NC1=NC(CCc2ccccc2)N(c2ccc(Cl)cc2)C(N)=N1 (configuration not stated)
inactive: growth inhibition [1] 20% | inhibition [2] 2% | inhibition [3] -5% | outcome [5] | outcome [6] | outcome [7] | outcome [8]
active: growth inhibition [4] 94%

CCN(c1ccccc1)S(=O)(=O)c1ccc(OC)c(NC(=O)c2cccc(C(F)(F)F)c2)c1
inactive: inhibition [2] 9% | inhibition [3] -2% | outcome [5] | outcome [6] | outcome [7] | outcome [8]
active: growth inhibition [1] 70% | growth inhibition [4] 90%

FC(F)(F)c1cccc(CCNc2nccc(NCc3ccc(Cl)cc3Cl)n2)c1
active: growth inhibition [1] 59% | growth inhibition [4] 97%
inactive: inhibition [2] 8% | inhibition [3] 1% | outcome [5] | outcome [6] | outcome [7] | outcome [8]

Cc1ccc(C(=O)Nc2cccc(CN3CCCN(Cc4ccc(O)cc4)CC3)c2)cc1
inactive: growth inhibition [1] 5% | inhibition [2] -4% | inhibition [3] -3% | outcome [5] | outcome [6] | outcome [7] | outcome [8]
active: growth inhibition [4] 88%

Cc1cccc2[nH]c(-c3ccc(-c4ccc(NC(=O)Nc5ccc(Cl)c(Cl)c5)cc4)s3)nc12
active: growth inhibition [1] 101% | inhibition [2] 100% | growth inhibition [4] 101%
inactive: inhibition [3] 0% | outcome [5] | outcome [6] | outcome [7] | outcome [8]

O=[N+]([O-])c1ccc2nc(Nc3cccc(C(F)(F)F)c3)c(Nc3cccc(C(F)(F)F)c3)nc2c1
inactive: inhibition [2] -2% | inhibition [3] -4% | outcome [5] | outcome [6] | outcome [7] | outcome [8]
active: growth inhibition [1] 99% | growth inhibition [4] 101%

CCOc1ccccc1C(=O)N1CCc2cc3nccc(N4CCN5CCC[C@H]5C4)c3cc21
active: growth inhibition [1] 58% | growth inhibition [4] 100%
inactive: inhibition [2] 4% | inhibition [3] -8% | outcome [5] | outcome [6] | outcome [7] | outcome [8]

CCN(C1CCCCC1)S(=O)(=O)c1ccc(OC)c(N2CCN(C(=O)C(Cl)(Cl)Cl)CC2)c1
inactive: inhibition [2] 0% | inhibition [3] 3% | outcome [5] | outcome [6] | outcome [7] | outcome [8]
active: growth inhibition [1] 85% | growth inhibition [4] 100%

COc1cccc(Nc2nc(C)cc(NCc3ccc(-c4c(C)noc4C)cc3)n2)c1
active: growth inhibition [4] 98%
inactive: growth inhibition [1] 42% | inhibition [2] 33% | inhibition [3] -1% | outcome [5] | outcome [6] | outcome [7] | outcome [8]

CCn1cc(CN2CCCC(C(=O)Nc3ccc(-c4nc5ccccc5[nH]4)cc3)C2)cn1 (configuration not stated)
active: growth inhibition [4] 100%
inactive: growth inhibition [1] 26% | inhibition [2] 8% | inhibition [3] -1% | outcome [5] | outcome [6] | outcome [7] | outcome [8]

COc1cc(NCCCNCC2c3ccccc3Oc3ccccc32)nc2ccccc12
active: growth inhibition [1] 66% | inhibition [2] 99% | growth inhibition [4] 99%
inactive: inhibition [3] -9% | outcome [5] | outcome [6] | outcome [7] | outcome [8]

COc1ccccc1N1CCN(C(C(=O)NCc2ccc(C)cc2)c2ccc(C)cc2)CC1 (configuration not stated)
inactive: inhibition [2] 12% | inhibition [3] 6% | outcome [5] | outcome [6] | outcome [7] | outcome [8]
active: growth inhibition [1] 79% | growth inhibition [4] 92%

CCC(=O)Nc1ccc(C(O)CN2CCC3(C=Cc4ccccc4O3)CC2)cc1 (configuration not stated)
active: growth inhibition [4] 93%
inactive: growth inhibition [1] 47% | inhibition [2] 48% | inhibition [3] -1% | outcome [5] | outcome [6] | outcome [7] | outcome [8]

Oc1ccc2[nH]cc(C3CCN(CCCCCCCCCN4CCC(c5c[nH]c6ccc(O)cc56)CC4)CC3)c2c1
active: growth inhibition [4] 101%
inactive: growth inhibition [1] 2% | inhibition [2] 22% | inhibition [3] -5% | outcome [5] | outcome [6] | outcome [7] | outcome [8]

Cc1[nH]cnc1-c1cccc(NC(=O)c2cc3ccccc3s2)c1
inactive: growth inhibition [1] 48% | inhibition [2] 5% | inhibition [3] -5% | outcome [5] | outcome [6] | outcome [7] | outcome [8]
active: growth inhibition [4] 99%

Cc1ccc(-c2ccc(NC(=O)N3CCc4cc(Br)c(N5CCN(C)CC5)cc43)cc2)cn1
inactive: growth inhibition [1] 16% | inhibition [3] -3% | outcome [5] | outcome [6] | outcome [7] | outcome [8]
active: inhibition [2] 86% | growth inhibition [4] 80%
